84 sequences from article PMC10668032, “Altered binding affinity of SIX1-Q177R correlates with enhanced WNT5A and WNT pathway effector expression in Wilms tumor” can be followed below.

In all, about 33,000 sequences were measured (“e-score”: median about -0.053, highest 2% from about 0.38 on). The sample as a whole holds a higher share of the highest values than the screen did.

In this assay the target is T1, SIX1 homeodomain (reference allele) (human, UniProt Q15475 108-198).
T1 sequence: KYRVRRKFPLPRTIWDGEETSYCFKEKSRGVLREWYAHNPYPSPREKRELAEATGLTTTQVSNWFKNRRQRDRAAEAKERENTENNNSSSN
Put plainly: universal protein binding microarray; Universal all-10-mer PBM (8x60K, AMADID 030236), 300 nM GST-tagged protein, Alexa Fluor 488 anti-GST; buffer, salt, pH and temperature not stated (as in Berger); high values mean tight binding. Particulars: protein: ivt; tags: N-terminal GST; dsDNA, one strand shown. Summed up: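 GST-tagged homeodomains were made by in vitro transcription/translation and quantified by anti-GST western blot against a recombinant GST standard curve. They were applied in duplicate at 300 nM final concentration to universal 'all 10-mer' protein binding microarrays (8×60K format). Binding was quantified as 8-mer E-scores with the Universal PBM Analysis Suite.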
For CAAGATCA, the binding signal is 0.242 ± 0.0215 E-score.

With ATCGCTGA, the binding signal worked out at 0.226 ± 0.0497 E-score.

With CATCCTAC, the binding signal was determined as 0.157 ± 0.0313 E-score.

Consider ATAAATAT, for which the binding signal was found to be 0.168 ± 0.1 E-score.

With CGATCTGA, the binding signal was 0.30169 ± 0.000148 E-score.

With CCCGCGAG, the binding signal was 0.206 ± 0.0166 E-score.

As to ACGATCTC, the binding signal amounted to 0.189 ± 0.0362 E-score.

As for CGGATTGC, the binding signal was found to be 0.23 ± 0.0242 E-score.

Consider GGATAACC, for which the binding signal came to 0.297 ± 0.00525 E-score.

In the case of GATATAGC, the binding signal turned out to be 0.368 ± 0.0388 E-score.

Take CATCCCGA: the binding signal came out at 0.175 ± 0.0394 E-score.

Regarding AAATATCA, the binding signal worked out at 0.224 ± 0.158 E-score.

CTATCCCA: the binding signal turned out to be 0.257 ± 0.013 E-score.

For ATCCATGA, the binding signal turned out to be 0.273 ± 0.0349 E-score.

Turning to CACTCCGG, the binding signal was 0.195 ± 0.0209 E-score.

For the sequence ATACTGAG, the binding signal was 0.286 ± 0.0205 E-score.

Turning to AAGATACA, the binding signal worked out at 0.265 ± 0.0451 E-score.

Take ACTCATAT: the binding signal was 0.25 ± 0.0849 E-score.

With GTGGTGTA, the binding signal was found to be 0.286 ± 0.0221 E-score.

With AATTATAC, the binding signal stood at 0.165 ± 0.066 E-score.

For GATTACGC, the binding signal amounted to 0.225 ± 0.0112 E-score.

In the case of GATCACCA, the binding signal was 0.334 ± 0.0295 E-score.

Turning to AATCCCTA, the binding signal was determined as 0.185 ± 0.0203 E-score.

Regarding ATAGATAC, the binding signal came to 0.393 ± 0.0221 E-score.

Take ATCGGATG: the binding signal turned out to be 0.252 ± 0.00376 E-score.

Regarding CGATCACG, the binding signal was found to be 0.251 ± 0.0416 E-score.

As to GAAGATCC, the binding signal was determined as 0.297 ± 0.0273 E-score.

Regarding CCCTGATA, the binding signal was determined as 0.36 ± 0.00422 E-score.

As for AGATAGCT, the binding signal came out at 0.178 ± 0.0771 E-score.

Take AGAGTGTA: the binding signal was found to be 0.223 ± 0.0204 E-score.

Regarding ACAGTATA, the binding signal came to 0.287 ± 0.0542 E-score.

Turning to GGATCAAC, the binding signal was determined as 0.39 ± 0.0049 E-score.

Turning to CTGGTCTA, the binding signal turned out to be 0.201 ± 0.0694 E-score.

Turning to CGCGTATA, the binding signal was found to be 0.232 ± 0.0592 E-score.

For ACACCTAA, the binding signal stood at 0.261 ± 0.0204 E-score.

As to GGGGATAA, the binding signal amounted to 0.311 ± 0.0718 E-score.

In the case of ATCTTCGA, the binding signal amounted to 0.193 ± 0.0484 E-score.

Consider ATCAGTGG, for which the binding signal was 0.261 ± 0.0178 E-score.

On to ACAGATCC, for which the binding signal was found to be 0.288 ± 0.0336 E-score.

In the case of CCCGGAGA, the binding signal worked out at 0.169 ± 0.0421 E-score.

Take ACGGTATC: the binding signal was 0.461 ± 0.00576 E-score.

Turning to AGGTGTCA, the binding signal turned out to be 0.45238 ± 0.000134 E-score.

Regarding CGATACTA, the binding signal was found to be 0.424 ± 0.0171 E-score.

Turning to ACGTATCT, the binding signal worked out at 0.339 ± 0.0607 E-score.

With GATATCAA, the binding signal was 0.453 ± 0.0358 E-score.

On to GGGATCCC, for which the binding signal is 0.415 ± 0.0591 E-score.

For the sequence AGTAATAT, the binding signal was found to be 0.236 ± 0.0691 E-score.

As to AAGTATCG, the binding signal was found to be 0.369 ± 0.0877 E-score.

Take AGTCTGAT: the binding signal was determined as 0.19 ± 0.0144 E-score.

Regarding ATCTCAAC, the binding signal is 0.233 ± 0.0413 E-score.

For the sequence ATACAATG, the binding signal was determined as 0.248 ± 0.00431 E-score.

In the case of ATGGTGTC, the binding signal amounted to 0.435 ± 0.0115 E-score.

In the case of ACTATCTA, the binding signal came to 0.154 ± 0.0178 E-score.

For AGAATGAT, the binding signal worked out at 0.216 ± 0.0443 E-score.

Turning to ACAAGGTA, the binding signal was 0.192 ± 0.0136 E-score.

As for AGGATCCC, the binding signal was found to be 0.379 ± 0.00668 E-score.

Turning to CCGACAGA, the binding signal came to 0.195 ± 0.026 E-score.

As to CTCCTATC, the binding signal stood at 0.2712 ± 0.00126 E-score.

Turning to ATACTGGA, the binding signal amounted to 0.325 ± 0.00489 E-score.

On to GATACGCC, for which the binding signal amounted to 0.4525 ± 0.00258 E-score.

On to AGATATCA, for which the binding signal is 0.451 ± 0.0439 E-score.

For ATGATCCA, the binding signal is 0.391 ± 0.0192 E-score.

Take ATATACCC: the binding signal amounted to 0.446 ± 0.0125 E-score.

Regarding GCCAGATA, the binding signal came out at 0.213 ± 0.0509 E-score.

As to AAATACCG, the binding signal is 0.178 ± 0.0267 E-score.

For the sequence ATACCCTA, the binding signal was 0.452 ± 0.00588 E-score.

Consider CGGGTGTC, for which the binding signal was determined as 0.439 ± 0.025 E-score.

Turning to ATACTCTG, the binding signal is 0.354 ± 0.0279 E-score.

Regarding CCTGATCC, the binding signal amounted to 0.387 ± 0.0469 E-score.

For the sequence ATAGGGGA, the binding signal was 0.287 ± 0.00909 E-score.

For GGGGTAGA, the binding signal turned out to be 0.158 ± 0.0407 E-score.

Consider CTATTATC, for which the binding signal was 0.189 ± 0.0626 E-score.

For the sequence GTGGACAC, the binding signal was determined as 0.182 ± 0.0385 E-score.

As to GGATTACC, the binding signal was found to be 0.271 ± 0.0437 E-score.

Consider GACGGATC, for which the binding signal was 0.358 ± 0.041 E-score.

Regarding ATATCTCG, the binding signal was 0.378 ± 0.0423 E-score.

GTGATATA: the binding signal turned out to be 0.419 ± 0.016 E-score.

For ATCAGGGG, the binding signal worked out at 0.307 ± 0.019 E-score.

As for ATACCATA, the binding signal is 0.3938 ± 0.0037 E-score.

Regarding GAGTGATC, the binding signal turned out to be 0.336 ± 0.0148 E-score.

With CGAATACA, the binding signal is 0.151 ± 0.0627 E-score.

Consider TATCCGCA, for which the binding signal came out at 0.4006 ± 0.00313 E-score.

As to ACCCGAGA, the binding signal worked out at 0.213 ± 0.00331 E-score.

For GATTATTA, the binding signal was found to be 0.209 ± 0.0336 E-score.
